Results on 31 compounds are retold here after PubChem BioAssay (Tox21).

Unmarked numbers belong to inactive results. Records with an inconclusive call do not appear. Activity calls are given as the source filed them. Unless noted, calls come from the whole dose curve.
% is set by controls: 0 for no effect and ±100 for the full control effect.

The first test can be described thus: qHTS assay to identify small molecule antagonists of the estrogen related receptor (ERR) signaling pathway from Tox21 library (AID 1224848; active = well fitted inhibition curve with a large enough effect in the repeat runs; note: nearly all actives have a fitted effect of over 50% in size; note: potency is the fitted concentration of half-maximal effect). As to conditions: ERR reporter cell line, luciferase antagonist mode, 18 h; series mostly up to 92.4 µM. The procedure, abridged:
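Tox21 10K compounds in DMSO tested for ERR pathway antagonism in NTP's ERR cell line; 18 h, 37 C exposure; ONE-Glo luminescence.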
A general note: In qHTS, concentration-response curves come from the screen itself.
Consider `CCCCCCCCCCCCCCCCBr`, for which the activity, negative = inhibition was 8.88% [at 19 µM].

For `CCCCCCOC(=O)C(C)C`, the Potency result is “inactive”.

Turning to `COC(=O)c1cc(S(N)(=O)=O)ccc1OC`, the Potency result was “inactive”.

For the compound `C=CC(C)(O)CCCC(C)CCCC(C)CCCC(C)C` (centres undefined), the Potency result is “inactive”.

As to `CN1C(=O)CC(C)(c2ccccc2)C1=O` (centres undefined), the Potency result was “inactive”.

`C[C@]12CCC(=O)C=C1C=C[C@@H]1[C@@H]2CC[C@@]2(C)[C@H]1CC[C@@]21CCC(=O)O1`: the Potency is 23.7 µM (active).

With `Cc1occc1C(=O)Nc1ccc(C(=O)N2CCC(F)(F)/C(=C\C(=O)N3CCC(N4CCCCC4)CC3)c3ccccc32)cc1`, the Potency entry is “inactive”.

`CCCC1C(CC)=CC(CC)=CN1c1ccccc1` (centres undefined): the Potency was 43.3 µM (active).

Take `CC(=O)[C@H]1CC[C@H]2[C@@H]3C[C@H](C)C4=CC(=O)CC[C@]4(C)[C@H]3[C@@H](O)C[C@]12C`: the Potency is 26.6 µM (active).

Take `C=CC(=C)CCCC(C)(C)OC(C)=O`: the Potency result is “inactive”.

Consider `O=S1OCCO1`, for which the Potency entry is “inactive”.

Regarding `C1COCO1`, the Potency result was “inactive”.

Take `CC(=O)Nc1ccccc1C`: the Potency entry is “inactive”.

`COc1cc2[nH]c(=O)[nH]c(=O)c2cc1OC`: the Potency result was “inactive”.

On to `N#C/C(=C1/SC[C@@H](c2ccc(Cl)cc2Cl)S1)n1ccnc1`, for which the Potency is 23.7 µM (active).

A short description of a further test: qHTS assay to identify small molecule agonists of the estrogen related receptor (ERR) signaling pathway from Tox21 library (AID 1224849). Note: nearly all actives have a fitted effect of over 15% in size. As to conditions: ERR reporter cell line, ONE-Glo luciferase, 18 h; at 92.4 µM (top of the series) unless noted. The procedure, abridged:
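Tox21 compounds tested for ERR agonism in an NTP reporter cell line: 18 h treatment at 37 C, then ONE-Glo luminescence.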
Turning to `CNC(=O)N(c1ccccc1)c1ccccc1`, the activity change, positive = activation is -5.23%.

For the compound `CC1(C)C(=O)N(Br)C(=O)N1Cl`, the activity change, positive = activation was 1.48%.

As for `OC/C(Br)=C(\Br)CO`, the activity change, positive = activation was 1.63%.

In the case of `CC1=CC(=O)CC(C)(C)C1(O)/C=C/C(C)=C\C(=O)O` (centres undefined), the activity change, positive = activation was 4.36%.

For `CCCOC(=O)c1ccc(N)cc1`, the activity change, positive = activation was -13.8% [at 42.5 µM].

Take `CCCCC(CC)CNCC(CC)CCCC` (centres undefined): the activity change, positive = activation is 4.2%.

Take `O=C(CCC1CCN(Cc2ccccc2)CC1)c1ccc2c(c1)NCCCC2`: the activity change, positive = activation was -36% [at 42.5 µM].

For the compound `CC(=O)CC(c1ccc([N+](=O)[O-])cc1)c1c(O)c2ccccc2oc1=O` (centres undefined), the activity change, positive = activation is -11.1% [at 42.5 µM].

As for `CO[C@H]1O[C@H](CO)[C@@H](O)[C@H](O)[C@H]1O`, the activity change, positive = activation was 10.5%.

Consider `C=CCCCCCCCCCCCCCCCC`, for which the activity change, positive = activation was 3.59% [at 8.39 µM].

As for `CCCCC(=O)O[C@]1(C(=O)CO)CC[C@H]2[C@@H]3CCC4=CC(=O)CC[C@]4(C)[C@H]3[C@@H](O)C[C@@]21C`, the activity change, positive = activation was -22.8% [at 42.5 µM].

Consider `NC(=O)N(O)[C@@H]1C=C[C@H](Oc2cccc(Oc3ccc(F)cc3)c2)C1`, for which the activity change, positive = activation was -15%.

In the case of `CC1CC(O)CC(C)(C)C1` (centres undefined), the activity change, positive = activation is -6.05%.

For the compound `N#C[C@@H]1C[C@@H]2C[C@@H]2N1C(=O)[C@@H](N)C12CC3CC(CC(O)(C3)C1)C2`, the activity change, positive = activation was 0.254% [at 42.5 µM].

As for `O=Cc1c(Cl)cccc1Cl`, the activity change, positive = activation is 3.9%.

As to `CC1(C)O[C@@H]2C[C@H]3[C@@H]4CCC5=CC(=O)C=C[C@]5(C)[C@H]4[C@@H](O)C[C@]3(C)[C@]2(C(=O)CO)O1`, the activity change, positive = activation is -2.7% [at 42.5 µM].

For `Cc1occc1C(=O)Nc1ccc(C(=O)N2CCC(F)(F)/C(=C\C(=O)N3CCC(N4CCCCC4)CC3)c3ccccc32)cc1`, the activity change, positive = activation is -12.3% [at 42.5 µM].

For `CCCC1C(CC)=CC(CC)=CN1c1ccccc1` (centres undefined), the activity change, positive = activation was -47.2%.

In the case of `CC(=O)[C@H]1CC[C@H]2[C@@H]3C[C@H](C)C4=CC(=O)CC[C@]4(C)[C@H]3[C@@H](O)C[C@]12C`, the activity change, positive = activation is -35.5% [at 42.5 µM].

For the compound `C=CC(=C)CCCC(C)(C)OC(C)=O`, the activity change, positive = activation is -5.77%.

In the case of `O=S1OCCO1`, the activity change, positive = activation was 6.2%.

Consider `CC(=O)Nc1ccccc1C`, for which the activity change, positive = activation is -0.329%.

On to `COc1cc2[nH]c(=O)[nH]c(=O)c2cc1OC`, for which the activity change, positive = activation was 2.16% [at 42.5 µM].

For the compound `N#C/C(=C1/SC[C@@H](c2ccc(Cl)cc2Cl)S1)n1ccnc1`, the activity change, positive = activation is -40.9% [at 42.5 µM].
